Assay results: PubChem BioAssay (NCI)
This is part of a sample that, as a whole, favours compounds with a hit. Of some 83,000 tested, about 20% had one in any assay.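 How to read the values: 0–100, growth inhibition (40 = 60% inhibited); 0, no net growth; -100 to 0, cell death (-40 = 40% of starting cells died; -100 = all dead).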 Calls of active or inactive are those of the source. How the source made its calls: active means growth percent below 10; inactive means the rest.

Each molecule was assayed on MDA-MB-468 breast (assay: NCI-60 one-dose screen, 48 h (100 = growth as untreated, 0 = no growth, -100 = all killed)). Settings: 10 µM unless noted.
`C/C(=C\c1cnc(C)s1)[C@@H]1C[C@@H]2O[C@@H]2CCC[C@H](C)[C@H](O)[C@@H](C)C(=O)C(C)(C)[C@@H](O)CC(=O)O1` was tested, and the growth was 43.4% (inactive). For `Clc1cccc(Cc2cn3cc(-c4ccccc4)nc3s2)c1`, the growth was 44.3% (inactive). With `Clc1cc(Cl)cc(-c2cnc3nonc3n2)c1` the growth was 82% (inactive). In the case of `CC(=O)C[n+]1ccccc1Sc1ccc(Cl)cc1`, the growth is reported as 97.3% (inactive). For `C=C(C)[C@@H]1CC[C@]2(C(=O)N[C@@H](Cc3ccccc3)C(=O)OC)CC[C@]3(C)[C@H](CC[C@@H]4[C@@]5(C)CCC(=O)C(C)(C)[C@@H]5CC[C@]43C)[C@@H]12`, the growth was 84.2% (inactive). For `O=C1Nc2ccccc2C1(c1c[nH]c2ccccc12)c1c[nH]c2ccccc12`, the growth was -23.3% (active). In the case of `CC/C=C(\C)C(CCC)(CN=O)C(=O)OCC` (stereo not given), the growth is reported as 113% (inactive). With `O=C(COc1ccc(-c2nc3ccccc3[nH]2)cc1)N=Nc1c(O)[nH]c2ccccc12` the growth was 34.5% (inactive). `CC[C@H](Nc1cc(C)nc(N)n1)c1nc2cccc(NCc3ccc(C(=O)NO)cc3)c2c(=O)n1-c1ccccc1` was tested, and the growth was -10.6% (active). For `COC(=O)c1c2c(c(C)[n+]([O-])c1C)C(=O)C(NCc1ccc(O)cc1)=CC2=O`, the growth was -44.2% (active).
